Compound activity from PubChem BioAssay.
Myeloid diff MLP: myeloid differentiation induction; ER-HoxA9 myeloid progenitors, lysozyme-GFP differentiation, flow cytometry; calls only at 10 µM; 360,000 compounds, 1% hits; AID 624256;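 active = normalized GFP-positive differentiation at or above the plate's own cutoff, the solvent-only control mean plus 3 SD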;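 also: cells exposed to compound for four days before flow analysis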
CHRM1 antagonist: human CHRM1 antagonism | CHO-K1 hM1, Fluo-8 calcium fluorescence, ACh EC80 antagonist | P11229 | 360,000 compounds, 1.3% hits | inhibition, % at 3 µM | AID 588852;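 active = percent inhibition above its own plate's cutoff, namely the mean of that plate's compound wells plus 3 SD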;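 also: peak over basal fluorescence ratio during 140 s after agonist addition; 0% = ACh EC80 plus DMSO and 100% = DMSO alone without agonist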
ATG4B inh: ATG4B (human) cysteine protease inhibition. inhibition, % at 8.33 µM. Q9Y4P1. ATG4B cleavage of LC3-PLA2, NBD-HPC fluorescence, 1 h. 340,000 compounds, 0.51% hits; in the data active = inhibition above about 40%
Target sequence (Q9Y4P1 whole entry, looked up): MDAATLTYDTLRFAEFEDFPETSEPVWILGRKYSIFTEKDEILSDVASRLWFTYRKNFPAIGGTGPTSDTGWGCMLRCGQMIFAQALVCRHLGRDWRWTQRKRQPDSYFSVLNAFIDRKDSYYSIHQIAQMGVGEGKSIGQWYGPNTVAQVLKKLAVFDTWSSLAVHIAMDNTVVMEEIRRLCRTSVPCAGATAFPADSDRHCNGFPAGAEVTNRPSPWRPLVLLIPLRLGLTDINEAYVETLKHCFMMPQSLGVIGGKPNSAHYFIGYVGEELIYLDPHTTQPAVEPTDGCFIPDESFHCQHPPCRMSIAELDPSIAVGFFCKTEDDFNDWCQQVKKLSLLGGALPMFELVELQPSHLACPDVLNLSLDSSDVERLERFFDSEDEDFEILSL
SKN-1 block: blocks SKN-1 activity in C. elegans; C. elegans VP596 Pgst-4::GFP/RFP ratio, acrylamide-induced, 24 h; inhibition, % at 21.8 µM; 360,000 compounds, 0.49% hits;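 active = interference check ratio from 0.5 to 1.5 plus GFP to RFP signal ratio inhibition reaching or exceeding a fixed threshold, cut at about 30% in these data, passing the limit was not always enough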
CHRM1 agonist: agonists of human M1 muscarinic receptor | P11229 | CHO-K1 hM1, Fluo-8 calcium fluorescence, agonist mode; 0% DMSO, 100% acetylcholine EC100 | activation, % at 3 µM | 360,000 compounds, 0.33% hits;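 active = activation above the run's mean compound activation plus 3 SD, cut at about 16% in these data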;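 also: peak over basal fluorescence ratio within a 140 s kinetic read after compound addition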
CHRM1 PAM: positive allosteric modulators of human M1 muscarinic receptor; 360,000 compounds, 0.088% hits; P11229; AID 588819; CHO-K1 hM1, Fluo-8 calcium fluorescence, ACh EC20; 0% = ACh EC20, 100% = maximal ACh; activation, % at 3 µM; in the data active = activation above about 19%, passing the limit was not always enough
Starred values were filed as active, the others as inactive; i = inactive; ? = inconclusive; . = no result given; + = active, no number. Only some compounds are listed: those with a hit (about 3.5% of all), similar ones and a draw of the others.

SMILES | Myeloid diff MLP | CHRM1 antagonist | ATG4B inh | SKN-1 block | CHRM1 agonist | CHRM1 PAM
CC1(Cc2ccc(Cl)c(Cl)c2)C(=O)Nc2c(Cl)ccc(Cl)c21 (stereo not given) | i | -16 | . | 6 | 2 | 13
C[C@H](NC(=O)c1nc[nH]c1C(=O)N(C)Cc1ccccc1)C(=O)OC(C)(C)C | i | 1 | -9 | -12 | -2 | 4
CC(C)(C)C(=O)/C=C(\N)c1ccccn1 | + | -6 | 1 | -1 | -2 | 5
C=CCn1c(SCCN2CCCCC2)nc2c1c(=O)[nH]c(=O)n2C | i | 28* | 2 | -21 | -12 | -20
CCCS(=O)(=O)NCc1ccc2c(c1)cc(C)n2C | i | -2 | 9 | 53* | -10 | 3
COc1ccc(CNC(=O)CSc2ncn[nH]2)cc1OC | + | -2 | -4 | -7 | -2 | 9
O=C(NCC(=O)N(Cc1ccco1)C(C(=O)NC1CCCCC1)c1ccncc1)c1cccs1 (stereo not given) | i | -5 | 3 | 9 | -4 | 3
CC(C)(C)OC(=O)NCCCCCNC(=O)c1[nH]cnc1C(=O)N[C@@H](CCCCNC(=O)OC(C)(C)C)C(=O)OC(C)(C)C | ? | 30* | -25 | -14 | -6 | -22
COc1ccc(-c2cc(C(=O)N3CCN(c4ccccn4)CC3)c3ccccc3n2)cc1 | + | 30* | -5 | 6 | 0 | -10
O=S(=O)(Nc1nc2ccccc2nc1NCc1ccco1)c1ccccc1 | + | -4 | -11 | 0 | -1 | 4
CN1CCN(S(=O)(=O)NC[C@H]2O[C@@H](n3cnc4c(N)ncnc43)[C@H](O)[C@@H]2O)CC1 | + | -12 | 3 | -3 | 3 | 18
N=c1sccn1CC(=O)Nc1cccc(S(N)(=O)=O)c1 | i | 35* | 1 | 12 | -3 | 19
COc1ccc(N(C(=O)CNC(=O)c2ccco2)C(C(=O)NC2CCCCC2)c2cccnc2)cc1 (stereo not given) | i | 13 | -8 | 38* | -2 | 1
CC(C)(C)OC(=O)CNC(=O)c1nc[nH]c1C(=O)NCc1ccc(CNC(=O)OC(C)(C)C)cc1 | i | 34* | 5 | -9 | -2 | -24
COc1ccc(C2CC(c3ccncc3)=NN2c2ccc(S(N)(=O)=O)cc2)cc1 (stereo not given) | + | -8 | -2 | 0 | -2 | 2
COc1ccc(-c2nnc(OC)c3ccccc23)cc1 | i | -8 | -7 | 3 | -4 | 5
COc1cccc(C(=O)C2CCCN(Cc3ccc(OC)c(Cn4cncn4)c3)C2)c1 (stereo not given) | i | 37* | 3 | -7 | -8 | -22
CN(C)CCCN(Cc1ccccc1)C(=S)Nc1ccc(OC(F)F)cc1 | i | 55* | 14 | -3 | -8 | -26
COc1ccc(C2/C=C\CN(Cc3ccncc3)CC(=O)N2Cc2ccc(F)cc2)cc1 (stereo not given) | i | -4 | -2 | -7 | -2 | 7
O=C(C1CC(=O)N(c2ccccc2F)C1)N1CCOCC1 (stereo not given) | i | -3 | 3 | 30 | -2 | -2
C=C(C)CSc1cc(C)nc2c(-c3ccccc3)c(C)nn12 | i | -10 | -3 | -4 | -3 | 1
O=C(Nc1c(-c2ccccc2)[nH][nH]c1=O)c1cccc(C(F)(F)F)c1 | i | -19 | . | -20 | 0 | -2
CCC(=O)c1ccc(OCC(=O)N(Cc2nnc(-c3ccccc3Cl)o2)C2CC2)cc1 | i | -10 | 1 | 5 | -6 | 5
CCN(CC(=O)Nc1ccc2c(c1)OCCO2)C(=O)/C=C/c1cccc(OC)c1OC | i | -20 | -6 | -11 | 17* | 27*
CCN(CC)C(=O)C1=C(C)N(CCCN2CCCC2=O)C(=O)C(CC(=O)NCc2cccc3ccccc23)C1 (stereo not given) | i | -18 | . | 1 | -5 | 7
SMILES | Myeloid diff MLP | CHRM1 antagonist | ATG4B inh | SKN-1 block | CHRM1 agonist | CHRM1 PAM
COc1ccc(CNC[C@@H](CCCCN(C)Cc2ccc(OC)cc2)N2C[C@H](c3ccccc3)N(CCc3ccc(Cl)c(Cl)c3)C(=O)C2=O)cc1 | i | 7 | -3 | 4 | 21* | -5
CCOC(=O)C1=CCN(S(=O)(=O)c2ccccc2C(=O)OC)C1c1ccc(Cl)cc1 (stereo not given) | i | 6 | . | 1 | -3 | 0
Cn1c(=Nc2ccc(N3CCOCC3)cc2)ccc2ccccc21 | i | 48* | -12 | 6 | -6 | -13
Nc1sccc1C(=O)NCc1ccccc1 | + | . | . | 39* | . | .
N/C(=N\OC(=O)COc1ccc(Cl)cc1Br)c1cccnc1 | i | 5 | -7 | 4 | -4 | -2
CC(C)C[C@H]1CNC(=O)C(=O)N1CC1CCN(CCc2ccc(-c3ccccc3)cc2)CC1 | i | -3 | . | 3 | -11 | -2
C#CCOCCOCCOCCNc1nc(N2CCN(C(=O)C([C@@H](C)O)n3cc([C@@H](N)CCCCN)nn3)CC2)nc(N2CCN(C(=O)[C@H](CCC(=O)O)n3cc([C@@H](N)[C@H](C)CC)nn3)CC2)n1 (stereo not given in full) | + | -12 | 3 | -2 | -2 | 7
COc1ccc(-n2c(Cc3cccn3C)nnc2SCC(=O)Nc2ccccc2)cc1 | i | -16 | 1 | 7 | -3 | 8
Cc1c(C(=O)Nc2ccccc2)csc1-c1ccccc1 | i | -4 | 7 | 3 | -8 | 3
CCOc1ccc(S(=O)(=O)Nc2ccc(C(=O)N3CC(C)OC(C)C3)cc2)cc1 (stereo not given) | i | 14 | -13 | -3 | 33* | -12
CCOC(=O)c1ccc(NC(=S)NCC(O)c2ccccc2)cc1 (stereo not given) | i | 34* | -3 | 2 | -3 | -14
O=C(OC(c1ccccc1)c1nccc2ccccc12)c1cc([N+](=O)[O-])cc([N+](=O)[O-])c1 (stereo not given) | i | 35* | -9 | -3 | -8 | -18
COc1ccccc1CN1CCCC(N2CCN(c3ccccc3OC)CC2)C1 (stereo not given) | i | 2 | -2 | -2 | -9 | -10
COC(=O)c1c(C)[nH]c(O)c1C=Nc1ccc(C#N)cc1 | i | -6 | -21 | 46* | -4 | 5
Cc1ccc2[nH]c3c(=O)n(CCN4CCOCC4)cnc3c2c1 | i | -14 | -1 | 11 | -2 | 10
COc1ccc(S(=O)(=O)N2CCCCC2)cc1NC(=O)CN(Cc1ccco1)Cc1ccco1 | i | 44* | -17 | 7 | 7 | -20
O=C(Nc1ccc(F)cc1)N1CCOCC1 | i | 4 | 4 | -2 | -3 | -3
O=C1N(c2ccccc2)C[C@@H]2C[C@@H](c3cccc4c3OCO4)N3CCC[C@@]123 | i | 49* | 5 | 2 | -12 | -30
